“And” between values parts separate entries of the source, which are not always exact repeats. Equal values may be shown once. Hit rate of the full screen: of about 5,500 compounds, about 2,000 (36%) were called active. Not shown: some 18% with an inconclusive outcome. Cut-off read from the data, not from the text of the source: active = normalized growth mostly below about 0.91 (no sharp cut-off); inconclusive = no clear call, values can overlap the other calls; inactive = mostly above about 0.92. The list shows a part of the results.
Assay: chemical genetic growth profiling, strain panel (AID 1159580);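 note: tested at 20 µM; growth read once vehicle control cultures reached saturation at 30 °C; 1 = growth at the plate median or of vehicle wells; lower values mean less growth of the strain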
Settings: growth OD

Measured: normalized growth

COc1ccc(-c2coc3cc(O)cc(O)c3c2=O)cc1
active: S. cerevisiae deletion strains, locus YAL013W, strain DEP1, hits give low values 0.497 | S. cerevisiae deletion strains, locus YBR229C, strain ROT2, hits give low values 0.77 | S. cerevisiae deletion strains, locus YCL029C, strain bik1, hits give low values 0.496 | S. cerevisiae deletion strains, locus YDL035C, strain GPR1, hits give low values 0.241 | S. cerevisiae deletion strains, locus YDL074C, strain BRE1, hits give low values 0.261 | S. cerevisiae deletion strains, locus YDL101C, strain DUN1, hits give low values 0.358 | S. cerevisiae deletion strains, locus YDL134C, strain PPH21, hits give low values 0.295 | S. cerevisiae deletion strains, locus YDL185W, strain tfp1, hits give low values 0.899 | S. cerevisiae deletion strains, locus YDL192W, strain arf1, hits give low values 0.28 | S. cerevisiae deletion strains, locus YDR101C, strain arx1, hits give low values 0.504 | S. cerevisiae deletion strains, locus YDR150W, strain NUM1, hits give low values 0.323 | S. cerevisiae deletion strains, locus YDR162C, strain NBP2, hits give low values 0.12 | S. cerevisiae deletion strains, locus YDR318W, strain mcm21, hits give low values 0.265 | S. cerevisiae deletion strains, locus YDR388W, hits give low values 0.286 | S. cerevisiae deletion strains, locus YDR502C, strain sam2, hits give low values 0.287 | S. cerevisiae deletion strains, locus YEL061C, strain CIN8, hits give low values 0.206 | S. cerevisiae deletion strains, locus YER110C, hits give low values 0.539 | S. cerevisiae deletion strains, locus YER155C, strain BEM2, hits give low values 0.199 | S. cerevisiae deletion strains, locus YER167W, strain BCK2, hits give low values 0.178 | S. cerevisiae deletion strains, locus YGL078C, strain dbp3, hits give low values 0.649 | S. cerevisiae deletion strains, locus YGL086W, strain mad1, hits give low values 0.258 | S. cerevisiae deletion strains, locus YGL248W, strain PDE1, hits give low values 0.286 | S. cerevisiae deletion strains, locus YGR078C, strain PAC10, hits give low values 0.227 | S. cerevisiae deletion strains, locus YGR135W, strain pre9, hits give low values 0.314 | S. cerevisiae deletion strains, locus YGR229C, strain SMI1, hits give low values 0.196 | S. cerevisiae deletion strains, locus YGR252W, strain gcn5, hits give low values 0.507 | S. cerevisiae deletion strains, locus YHR030C, strain SLT2, hits give low values 0.248 and 0.299 | S. cerevisiae deletion strains, locus YHR079C, strain IRE1 (second series), hits give low values 0.526 | S. cerevisiae deletion strains, locus YHR079C, strain IRE1, hits give low values 0.293 | S. cerevisiae deletion strains, locus YHR094C, strain hxt1, hits give low values 0.627 | S. cerevisiae deletion strains, locus YHR129C, strain ARP1, hits give low values 0.363 | S. cerevisiae deletion strains, locus YHR200W, strain rpn10, hits give low values 0.513 | S. cerevisiae deletion strains, locus YIL066C, strain RNR3, hits give low values 0.361 | S. cerevisiae deletion strains, locus YIL073C, strain SPO22, hits give low values 0.532 | S. cerevisiae deletion strains, locus YIL125W, strain kgd1, hits give low values 0.697 | S. cerevisiae deletion strains, locus YIR030C, strain dcg1, hits give low values 0.465 | S. cerevisiae deletion strains, locus YJL095W, strain BCK1, hits give low values 0.172 and 0.287 | S. cerevisiae deletion strains, locus YJL134W, strain LCB3, hits give low values 0.7 | S. cerevisiae deletion strains, locus YJL168C, strain set2, hits give low values 0.888 | S. cerevisiae deletion strains, locus YJL187C, strain SWE1 (second series), hits give low values 0.353 | S. cerevisiae deletion strains, locus YJR043C, strain POL32, hits give low values 0.374 | S. cerevisiae deletion strains, locus YJR066W, strain TOR1, hits give low values 0.16 | S. cerevisiae deletion strains, locus YJR075W, strain HOC1, hits give low values 0.179 | S. cerevisiae deletion strains, locus YKL009W, strain mrt4, hits give low values 0.484 | S. cerevisiae deletion strains, locus YKL085W, strain MDH1 (second series), hits give low values 0.604 | S. cerevisiae deletion strains, locus YKL085W, strain MDH1, hits give low values 0.604 | S. cerevisiae deletion strains, locus YKL190W, strain CNB1, hits give low values 0.223 | S. cerevisiae deletion strains, locus YKR001C, strain vps1, hits give low values 0.189 | S. cerevisiae deletion strains, locus YLR039C, strain RIC1, hits give low values 0.241 | S. cerevisiae deletion strains, locus YLR058C, strain SHM2, hits give low values 0.365 | S. cerevisiae deletion strains, locus YLR102C, strain apc9, hits give low values 0.625 | S. cerevisiae deletion strains, locus YLR113W, strain HOG1, hits give low values 0.332 | S. cerevisiae deletion strains, locus YLR262C, strain YPT6, hits give low values 0.181 | S. cerevisiae deletion strains, locus YLR268W, strain sec22, hits give low values 0.211 | S. cerevisiae deletion strains, locus YLR330W, strain CHS5, hits give low values 0.356 | S. cerevisiae deletion strains, locus YLR342W, strain FKS1 (second series), hits give low values 0.289 | S. cerevisiae deletion strains, locus YLR371W, strain rom2, hits give low values 0.493 | S. cerevisiae deletion strains, locus YLR418C, strain cdc73, hits give low values 0.192 | S. cerevisiae deletion strains, locus YML016C, strain PPZ1, hits give low values 0.444 | S. cerevisiae deletion strains, locus YML032C, strain rad52, hits give low values 0.449 | S. cerevisiae deletion strains, locus YML124C, strain tub3, hits give low values 0.449 | S. cerevisiae deletion strains, locus YMR078C, strain ctf18, hits give low values 0.407 | S. cerevisiae deletion strains, locus YMR223W, strain ubp8, hits give low values 0.297 | S. cerevisiae deletion strains, locus YMR263W, strain SAP30, hits give low values 0.424 | S. cerevisiae deletion strains, locus YMR307W, strain GAS1, hits give low values 0.148 | S. cerevisiae deletion strains, locus YNL067W, strain RPL9B, hits give low values 0.234 | S. cerevisiae deletion strains, locus YNL128W, strain TEP1, hits give low values 0.272 | S. cerevisiae deletion strains, locus YNL153C, strain GIM3, hits give low values 0.439 | S. cerevisiae deletion strains, locus YNL183C, strain NPR1, hits give low values 0.228 | S. cerevisiae deletion strains, locus YNL233W, strain BNI4, hits give low values 0.242 | S. cerevisiae deletion strains, locus YNL250W, strain rad50, hits give low values 0.789 | S. cerevisiae deletion strains, locus YNL271C, strain bni1, hits give low values 0.623 | S. cerevisiae deletion strains, locus YNL298W, strain CLA4, hits give low values 0.459 | S. cerevisiae deletion strains, locus YNL307C, strain MCK1, hits give low values 0.114 | S. cerevisiae deletion strains, locus YNL322C, strain KRE1, hits give low values 0.337 | S. cerevisiae deletion strains, locus YNR052C, strain pop2, hits give low values 0.656 | S. cerevisiae deletion strains, locus YOL006C, strain TOP1, hits give low values 0.29 | S. cerevisiae deletion strains, locus YOL147C, strain pex11, hits give low values 0.362 | S. cerevisiae deletion strains, locus YOR061W, strain CKA2, hits give low values 0.432 | S. cerevisiae deletion strains, locus YOR069W, strain VPS5, hits give low values 0.501 | S. cerevisiae deletion strains, locus YOR136W, strain idh2, hits give low values 0.304 | S. cerevisiae deletion strains, locus YOR144C, strain elg1, hits give low values 0.652 | S. cerevisiae deletion strains, locus YOR184W, strain ser1, hits give low values 0.111 | S. cerevisiae deletion strains, locus YOR231W, strain MKK1, hits give low values 0.288 | S. cerevisiae deletion strains, locus YOR316C, strain cot1, hits give low values 0.636 | S. cerevisiae deletion strains, locus YPL055C, strain LGE1, hits give low values 0.176 | S. cerevisiae deletion strains, locus YPL241C, strain CIN2, hits give low values 0.289 | S. cerevisiae deletion strains, locus YPL256C, strain CLN2, hits give low values 0.345 | S. cerevisiae deletion strains, locus YPR119W, strain clb2, hits give low values 0.308 | S. cerevisiae deletion strains, locus YPR163C, strain tif3, hits give low values 0.207 | S. cerevisiae deletion strains, locus YPR167C, strain met16, hits give low values 0.44 | S. cerevisiae deletion strains, strain wtn01, hits give low values 0.226 | S. cerevisiae strains, strain wild type, hits give low values 0.244
inactive: S. cerevisiae deletion strains, locus YBR021W, strain FUR4, hits give low values 0.988 | S. cerevisiae deletion strains, locus YKL068W, hits give low values 0.964 | S. cerevisiae deletion strains, locus YOL012C, strain htz1 0.231 | S. cerevisiae deletion strains, locus YPR141C, strain kar3, hits give low values 0.935

Source: PubChem BioAssay AID1159580 (chemical genetic matrix, 2015)
